From the supplement of paper PMC6555819

The sequences below were run on VDR:RXRa (NR concentration 270 nM, RXRa partner concentration 90 nM) (assay: PBM binding z-score (relative to random genomic background probes); higher = stronger binding; sequences stand for … in GC…GCGATTGACAGCGTAGAATGAAGG).
Protocol: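 Protein-binding microarray (Agilent 4x180K custom design, double-stranded 60-nt probes: 5' GC cap, 34-nt variable region, 24-nt constant primer region; full probe sequence given). Purified or IVT nuclear receptor:RXRα heterodimers (3:1 NR:RXRα, mostly 270:90 nM) or homodimers were incubated for 1 h in PBS with 2% milk and no ligand, then detected with Alexa488 antibodies. Fluorescence from o1-orientation probes (~5 replicates averaged) was converted to z-scores against 500 random hg19 background probes. Variable regions are seed direct-repeat (DR0–DR5) sites, all their single-nucleotide variants and half-site ablations.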

Sequence | PBM binding z-score
TTACCAAGGTGAAGTTCGTTGATCCCTCTGTAGA | 1.49
TCATATAGGTAAAGGTGAATGTCGAACGATATGA | 0.919
GCTATTAGTTGAAAGGGCAACCTAATGATTCTCG | 0.478
CCGACTGGGGCAAGGTTACGATAACGCACAGCCA | 0.0294
GCAGACAGGTCAAACGCAGGTAACTCAGGGTGGC | 3
CGGCCAAGGTCAATGCTAGGTCAGTGAAAGCATT | 4.95
TCATATAGGTAATACAGGTGACAGTCGGCATCTA | 0.922
CCGCCTGGGGCAGAAAGGTTACCATACCATCCGG | 0.57
CCGAATGGGGCAAGGTTACCATAACGCACAGCCA | 0.34
TCTATTAGTTGTTTAGGGCAACCGAAACAGCGGA | 0.707
AGTCAAAGTTCAGGACAAGGTAACGTAAAGCACG | 2.55
AGAACGAGGGCAATGTGTTGATAGCACGGGTGGC | 0.824
CGTCCAAGGTCAAAGGTCAGTGAGGAGATGACGG | 6.92
ATATGAAGGTTAGCTGGGGTCATTCAGACTAGGC | 6.61
GCGACTGGGGCAAACCAGGTTACCATAAGGTTGG | 0.416
CGAACTAGTTCATTGACAGGACAGTGAATAGTAA | 1.26
CCGACTGGGTCAAGGTTACCATAACGCACAGCCA | 2.05
CCTTACGGGTCACTGACAGGTTACAGCATTTGGA | 3.76
CCTAGCAGGCCAATCTGGGTCACTCACGGCTTGA | 0.411
ACTATTAGTTGACTTAGGGCCACCGATACGACGC | 0.067

Sequence | PBM binding z-score
CCTATTGGGCCAAGGTCATTGATCAGTCAAAGCA | 3.29
ATCACTAGGTAACAAGTTCAGTGAAAGAGAGGAC | 1.6
CCGACTGGGGCGAAGGTTACCATACTCAGTACGA | 0.0154
CGTCCAAGGTCAGAGCGGTCAGTGAATGCCGAGT | 5.45
TCGAGTATGTTAGGGGCATTCAGAATGGCGTCGA | 0.88
AGAATGAGGTTATACGTAGATCAGGTAAGAAAGT | 1.58
CCTATTAGTTGACCATGAGGGCAACCGAAGCTCG | 1.02
CCTACTGGGCCATGCAGAGGTCATTGATCATATG | 3.86
AGAATGAGGTTACCAAAGATCATGGAAACGCTTG | 1.79
TCATATAGGTAAATGCTAGGTGAAAGTACGATCT | 1.15
TCTTGTAGATCAACCAGGTTAAGAAAGCCTGAGT | 1.04
CCGAGTAGGTTATCGGGCATTCAGGCAACGGTGA | -0.386
CCGAGTAGGTTATGGGGCATTCAGGCAACGGTGA | -0.0737
TATACAGGGTAAAAGGCCAGAGTACGAATGTCGA | 0.433
ATATGTAGGTTAAGGGTCATACAGGTTGGTTCGC | 5.42
GCGGCTAGGTCAGGTTGGTCAGCTAACGGGTACG | 0.482
CATACAGGGTCAGCTGGGCCAGAGTAGGGACGGC | 3.63
TCTGCTAGGTCAGATGGTCAGCTAACGAGCTGCC | 0.133
TCTAGTTGGTCACGGAGGTCACATACGACGGGTA | 5.92
AGTCGAAGTTCATCTAGGTAACGTAAGATATGCT | 3.51
